WT yeast gro inh: growth inhibition of WT strain, primary screen, mitochondrial fusion inhibitor project, WT and mutant strains, chemical genetic. mitochondrial fusion phenotypic screen. inhibition, % at 10 µM. 190,000 compounds, 2.1% hits; in the data active = inhibition above about 58%; tested in S. cerevisiae
Insulin prom up: insulin promoter activators in MIN6 cells, imaging, high-content screening, mouse beta cells; AID 1625, 2009; 190,000 compounds, 0.3% hits; z-score at 5 µM; MIN6 insulin promoter-GFP reporter; active compounds read high;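 active = z-score above 3 at 5 µM with at least 500 cells counted in the well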
Autophagy mod: autophagy modulators in MEF cells, primary screen, imaging, high-content, MEF GFP-LC3 | MEF GFP-LC3 puncta imaging; test concentration mostly 10 µM | calls only at 10 µM (by protocol) | 190,000 compounds, 0.98% hits;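 active = percentage of spot-positive cells more than 3 SD above its plate mean, without a fluorescence outlier flag or 80% toxicity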;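 note: spot-positive cell cutoff set from DMSO-treated cells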
L major viab: Leishmania major promastigote growth inhibition, primary screen | Leishmania major promastigotes, resazurin fluorescence viability | inhibition, % at 10 µM | 200,000 compounds, 9% hits; in the data active = inhibition above about 50%;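 note: promastigotes grown with compound for 44 hours at 28 °C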
Insulin prom inh: inhibitors of insulin promoter-driven GFP, primary screen, imaging, TRM-6 cells (human fetal islet line), eGFP reporter, cell count; reporter expression induced with tamoxifen; inhibition, % at 2 µM; 130,000 compounds, 0.9% hits; AID 1273, 2008;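 active = inhibition above the mean plus 3 SD, with well images judged a real hit on visual review, cut at about 60% in these data, passing the limit was not always enough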
L major 1uM: Leishmania major promastigote growth inhibition, confirmation, 1 µM repeat of primary hits. shares compounds with L major viab. L. major promastigote growth, resazurin fluorescence, 48 h. inhibition, % at 1 µM. 1,100 compounds, 13% hits;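 active = inhibition above about 50% in both repeat tests, limit read from the data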
The depositor's hits bear a star; i = inactive; x = no result given; + = active, no number. Hits are enriched below; roughly 11% of the tested compounds scored in any of these assays.

SMILES	WT yeast gro inh	Insulin prom up	Autophagy mod	L major viab	Insulin prom inh	L major 1uM
O=S(=O)(c1ccc(Cl)cc1)N1CCCCC1c1cccnc1 (stereo not given)	8	-0.08	i	44	-58	x
CN(C)c1ccc(NC(=O)CN2C(=O)CN=C(c3ccccc3)c3cc(Cl)ccc32)cc1	17	0.76	i	34	x	x
O=C1NC(=O)C(=Cc2ccccc2OCCOc2ccc([N+](=O)[O-])cc2)C(=O)N1	21	0.11	i	64*	-7	x
CC(=O)NC(Cc1ccc(N(CCCl)CCCl)cc1)C(=O)NCC(=O)NCC(=O)O (stereo not given)	-11	0.5	i	-4	x	x
CCOC(=O)c1c(C)[nH]c(C(=O)C(C)N2CCCC2)c1C (stereo not given)	10	-0.59	i	-4	x	x
O=C(NCC(c1cccnc1)N1CCN(c2ccc(F)cc2)CC1)Oc1ccccc1 (stereo not given)	1	-0.26	i	93*	50	78*
COCCCN1CCN(c2nnc3n2-c2sc(Br)cc2C(c2ccccc2Cl)=NC3)CC1	8	x	i	97*	-76	79*
O=c1cccc2n1C[C@H]1C[C@@H]2CN2CCCC[C@@H]12	x	-0.28	x	x	x	x
CC(C)n1c(O)c(C2c3cc(Cl)ccc3Oc3[nH]c(=O)n(C(C)C)c(=O)c32)c(=O)[nH]c1=O (stereo not given)	x	-0.15	x	x	x	x
CC(C)[C@H]1C(=O)O[C@H](C(C)C)C(=O)N(C)[C@@H](C(C)C)C(=O)O[C@H](C(C)C)C(=O)N(C)[C@@H](C(C)C)C(=O)O[C@H](C(C)C)C(=O)N1C	80	-4.3	i	100*	x	-7
CCCCc1ccc2[nH]cc(CCN)c2c1	-23	3.1*	i	100*	10	1
CC1=CC2/C=C(\C)CCC(O)C(O)/C=C/C(=O)C23C(=O)NC(CC(C)C)C3C1C (stereo not given)	-21	-2.5	i	97*	x	48
O=P(Nc1ccccc1)(Nc1ccccc1)Oc1ccc(Cl)cc1	2	-0.64	i	71*	-52	-5
CC/C(=N\Nc1ccccc1)c1c(O)n(-c2ccccc2)c(=O)[nH]c1=O	x	-0.34	x	x	x	x
COC(=O)C(O)(c1ccc(N(C)C(=O)OC(C)C)cc1)C(F)(F)F (stereo not given)	-13	x	i	92*	-47	x
CCOC(=O)c1c(NC(=O)c2c(N)n(CCCOC)c3nc4ccccc4nc23)sc2c1CCCC2	-15	-0.62	i	-6	-28	x
CCN1CCC(O)(c2ccccc2)C(C(=O)c2ccccc2)C1 (stereo not given)	x	x	i	80*	51	x
CN1CCC2(CC1)NC(=O)C1=C(CN(C)CC1)N2	-13	x	i	1	x	x
Cn1cccc1CNCCc1ccccc1	4	0.08	i	-5	15	x
O=C(N[C@H]1CP(=O)(Oc2ccccc2)O[C@H](COCc2ccccc2)[C@H]1O)C(Cl)(Cl)Cl (stereo not given in full)	x	0.19	x	x	x	x
CCOCCN1CCN(c2nnc3n2-c2ccc(Cl)cc2C(c2ccccc2Cl)=NC3)CC1	-13	-0.66	i	99*	x	51*
O=C(c1ccccc1)C1CCCN(Cc2nc(-c3cnccn3)no2)C1 (stereo not given)	-11	-0.19	+	-4	x	x
CCOc1cccc(CNC2CN3CCC2CC3)c1 (stereo not given)	9	-1.2	i	99*	7	-19
CS(=O)(=O)N1CCN(C(=N)N[N+](=O)[O-])CC1	-36	-0.09	i	-4	5	x
CCCCn1c(N)c(C(=O)OCCOC)c2nc3ccccc3nc21	x	-0.69	x	x	x	x
CC1(C)C(=O)C=C[C@]2(C)[C@H]3CC[C@@]4(C)[C@H](c5ccoc5)OC(=O)[C@H]5O[C@]54[C@]3(C)[C@H](O)C[C@@H]12	41	0.82	i	100*	40	88*
CN1C(=O)C(=Cc2ccccc2OCCOc2ccc([N+](=O)[O-])cc2)C(=O)N(C)C1=O	6	-0.38	i	78*	-38	x

Compound activity: PubChem, several laboratories
